Laboratory results taken from PubChem BioAssay (Tox21).
Results filed as inconclusive are left out. Where a call stands in place of a potency, no number is given. Some structures have more than one record in an assay (separate samples or runs), and their calls can disagree. Activity calls are given as the source filed them. Calls come from the whole dose curve; as a rule, active = well fitted cell-killing curve with a large enough effect in the repeat runs; inconclusive = weak or mixed curves; inactive = flat fitted curve, though single readings scatter.

Assay: qHTS assay to identify small molecule antagonists of the estrogen related receptor (ERR) signaling pathway from Tox21 library - cell viability counter screen (AID 1224834); note: nearly all actives have a fitted effect of over 30% in size
Conditions: ERR reporter cells viability, CellTiter-Fluor, 17.5 h; series mostly up to 92.4 µM
Excerpt: National Center for Advancing Translational Sciences [NCATS]
NIH Chemical Genomics Center [NCGC]
U.S. Environmental Protection Agency [EPA]
National Institutes of Environmental Health Sciences [NIEHS]
National Toxicology Program [NTP]
U.S. Food and Drug Administration [FDA]
Estrogen related receptors (ERRs), the first orphan nuclear receptors discovered, play an important role in the control of cellular energy metabolism. ERRs are required for high-energy production in response to the environmental challenges. ERR-alpha was also identified as an adverse marker for breast cancer progression; ERR-alpha-positive tumors have a poor prognosis. To screen and to identify environmental compounds that perturb the ERR signaling pathways could provide valuable information for potential therapeutic or preventive measures in the treatment of metabolic disease. To differentiate true ERR antagonists or agonist from cytotoxic substances, the assay is multiplexed with cell viability assay.
Tox21 Assay Protocol Summary:
The ERR cells were dispensed at 2,000 cells/5 ul/well in 1536-well white plates using a Multidrop dispenser. After the assay plates were incubated at a 37 C/5% CO2 incubator for 6 hours, 23 nL of compounds dissolved in DMSO, positive and negative controls or DMSO only was transferred to the assay plate by a pin tool. The plates were incubated at 37 C for 17.5 hours. 1 ul/well of CellTiter-Fluor reagent was added into the assay plates using a Flying Reagent Dispenser. After 30-minute incubation at 37 C/5% CO2, the fluorescence intensity in the plates was measured using a ViewLux plate reader.
Potency is the fitted concentration of half-maximal effect.

| SMILES | Potency | viability change, negative = cytotoxic |
| --- | --- | --- |
| COC(CC(C)CCCC(C)(C)O)OC (stereo not given) | inactive |  |
| O=C(c1ccccc1)c1ccc(O)cc1 | 69.4 µM (active) |  |
| CN1CCCN(C(c2ccccc2)c2ccc(Cl)cc2)CC1 (stereo not given) | 29.8 µM (active) |  |
| Oc1ccc2c(c1)Cc1ccccc1-2 | inactive |  |
| [Cl][Nd]([Cl])[Cl] | inactive |  |
| O=C1[C@@H]2[C@H]3CC[C@H](C3)[C@@H]2C(=O)N1CCCCN1CCN(c2ncccn2)CC1 | inactive |  |
| CC(=O)NNC(C)=O | inactive |  |
| CCCCCCCCCCCCCCN(C)C |  | -1.07% [at 19 µM] (inactive) |
| O=C1NC(=O)c2cccc3cccc1c23 | inactive |  |
| COc1cc(NS(=O)(=O)c2ccc(N)cc2)nc(C)n1 | inactive |  |
| O=C(O)CCC(=O)OC[C@@H](NC(=O)C(Cl)Cl)[C@H](O)c1ccc([N+](=O)[O-])cc1 | inactive |  |
| O=C(O)CN1C(=O)c2cccc3cccc(c23)C1=O | inactive |  |
| CCCCCCCC/C=C/C(=O)O | inactive |  |
| CCCCCCCC(=O)OCCCCCC | inactive |  |
| O=C(O)c1cccc(Oc2ccccc2)c1 | inactive |  |
| CC[C@H]1OC(=O)[C@H](C)[C@@H](O[C@H]2C[C@@](C)(OC)[C@@H](O)[C@H](C)O2)[C@H](C)[C@@H](O[C@@H]2O[C@H](C)C[C@H](N(C)C)[C@H]2O)[C@](C)(O)C[C@@H](C)C(=O)[C@H](C)[C@@H](O)[C@]1(C)O | inactive |  |
| CC(C)(C(=O)c1cccnc1)c1cccnc1 | inactive |  |
| Nc1ccn([C@H]2CS[C@@H](CO)O2)c(=O)n1 | inactive |  |
| CNS(=O)(=O)c1cc(C(=O)N2CCC(CCN3C4CCC3CC(n3c(C)nc5ccccc53)C4)(c3cccc(F)c3)CC2)c(Cl)cc1F (stereo not given) | 13.7 µM (active) |  |
| CO[C@@H]1[C@@H](OC)[C@H](C)[C@@](O)(CC(=O)O)O[C@H]1[C@H](C)[C@H]1O[C@@]2(CC[C@@](C)([C@H]3CC[C@@](C)([C@@H]4O[C@@H]([C@H]5O[C@](C)(O)[C@H](C)C[C@@H]5C)C[C@@H]4OC4C[C@H](OC)[C@@H](OC)[C@H](C)O4)O3)O2)C[C@H](O)[C@H]1C (stereo not given in full) | 0.944 µM (active) |  |

| SMILES | Potency | viability change, negative = cytotoxic |
| --- | --- | --- |
| CCCCCCOC(=O)CCCCC | inactive |  |
| CCCCCc1ccco1 | inactive |  |
| CSSc1ccoc1C | inactive |  |
| Cc1oc(=O)oc1COC(=O)[C@@H]1N2C(=O)[C@@H](NC(=O)[C@H](N)c3ccccc3)[C@H]2SC1(C)C | inactive |  |
| C[C@@H]1C[C@H]2[C@@H]3CCC4=CC(=O)C=C[C@]4(C)[C@@]3(F)[C@@H](O)C[C@]2(C)[C@@]1(O)C(=O)COP(=O)(O)O | inactive |  |
| Cc1cccc(C)c1NC(=O)c1cc(S(N)(=O)=O)c(Cl)cc1O | inactive |  |
| CCOC(=O)c1ccc(NC(=O)CN2CCCCC2)cc1 | inactive |  |
| CCc1ccc(C)cc1 | inactive |  |
| CCN(CC)CCOC(=O)C(c1ccccc1)c1ccccc1 | inactive |  |
| O=C(O)CCC(=O)c1ccc(-c2ccccc2)cc1 | inactive |  |
| c1ccc(CNc2ncnc3c2ncn3C2CCCCO2)cc1 (stereo not given) | inactive |  |
| COc1ccc2nc(S(=O)Cc3ncc(C)c(OC)c3C)[nH]c2c1 (stereo not given) | 53.8 µM (active) and inactive |  |
| CC(C)(C)C1(CCc2ccc(Cl)cc2)CO1 (stereo not given) | inactive |  |
| CC(O)Cn1cnc2c1c(=O)n(C)c(=O)n2C (stereo not given) | inactive |  |
| Nc1ccc(NC(=O)c2ccc(N)cc2)cc1 | inactive |  |
| CC1CCCO1 (stereo not given) | inactive |  |
| CC12CC3CC(C)(C1)CC(N)(C3)C2 | inactive |  |
| CS(=O)(=O)c1ccc([C@@H](C[C@H]2CCC(=O)C2)C(=O)Nc2cnccn2)cc1Cl | inactive |  |
| O=P(O)(O)Oc1ccccc1 | inactive |  |
| CCNc1nc(N)nc(Cl)n1 | inactive |  |
